We go through 50 compounds from ChEMBL document CHEMBL3988442, “University of Dundee, Small-Polar-MMV Screening Library” (2021).

In assay [1] the target is T1, Aspartate--tRNA(Asp/Asn) ligase (Mycobacterium tuberculosis (strain ATCC 25618 / H37Rv)) (UniProt P9WFW3). Further: in the data most compounds retested in dose-response had high values.
T1 sequence (whole entry): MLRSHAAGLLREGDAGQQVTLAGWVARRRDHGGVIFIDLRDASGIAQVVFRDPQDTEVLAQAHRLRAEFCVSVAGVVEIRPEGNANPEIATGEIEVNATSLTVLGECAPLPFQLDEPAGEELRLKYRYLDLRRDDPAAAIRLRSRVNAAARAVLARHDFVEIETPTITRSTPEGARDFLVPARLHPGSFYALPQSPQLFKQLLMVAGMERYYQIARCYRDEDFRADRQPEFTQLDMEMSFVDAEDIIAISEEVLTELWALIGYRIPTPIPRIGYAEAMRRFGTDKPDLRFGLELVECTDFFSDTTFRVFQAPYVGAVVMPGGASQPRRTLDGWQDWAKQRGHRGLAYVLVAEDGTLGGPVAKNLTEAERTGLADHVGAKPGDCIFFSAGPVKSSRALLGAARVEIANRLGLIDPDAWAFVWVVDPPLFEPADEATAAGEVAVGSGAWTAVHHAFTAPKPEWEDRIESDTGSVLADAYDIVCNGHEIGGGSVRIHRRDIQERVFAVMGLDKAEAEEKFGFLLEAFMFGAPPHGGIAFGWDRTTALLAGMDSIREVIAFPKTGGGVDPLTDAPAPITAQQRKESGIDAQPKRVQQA
The experiment in a line: Assay for Asp RNA synthetase-1 from Mycobacterium tuberculosis. The class given is functional. On the set-up: scale not given: direction of the effect not stated beside the values. Conditions: 30 µM.

Assay [2] concerns the target Shiga toxin 2 (Escherichia coli O157:H7) (UniProt P09385+P09386). Nature of the assay: E. coli 0.157:H7 Shiga Toxin SOP - stx2 screening assay. The class given is functional. On the set-up: scale not given: direction of the effect not stated beside the values. The settings on record: 30 µM.

In the case of `O=C(NCCNC(=O)c1scnc1Cl)c1ccccc1`, the Percent Effect in assay [1] is 2.84%; in assay [2], -34.6%.
Consider `CCn1cc2c(n1)C(COC)CN(Cc1ccccn1)C2` (stereo not given), for which the values for the Percent Effect in assay [1] and in assay [2] were 7.76% and -16.8%, respectively.
With `CCOC1CCCN(C(=O)c2cnc3c(cnn3C3CCCC3)c2)C1` (stereo not given), the figures for the Percent Effect in assay [1] and in assay [2] were 2.51% and 15.6%, respectively.
Turning to `Cc1nc(CN2CCN(C(=O)c3ccn(C)c(=O)c3)CC2)cs1`, the figures for the Percent Effect in assay [1] and in assay [2] were 4.03% and -43.8%, respectively.
`O=C(NCc1csc(Br)c1)c1ccncc1`: the Percent Effect is -0.335% in assay [1] and -44.3% in assay [2].
As for `CCOc1cc(C)nc(N2CCN(Cc3nccn3C)CC2)n1`, the Percent Effect is -4.49% in assay [1] and 5.04% in assay [2].
On to `COCc1n[nH]/c(=N/C(=O)COc2cnc(C)cc2O)s1`, for which the Percent Effect in assay [1] was -2.13%; in assay [2], -48.9%.
As for `Cc1ncsc1C(=O)N1CCCN(Cc2cscn2)CC1`, the Percent Effect in assay [1] amounted to 1.47%; in assay [2], 16.9%.
`Cn1ccnc1CNC1CCCN(Cc2noc(C3CC3)n2)C1` (stereo not given): the Percent Effect was -0.413% in assay [1] and -13.4% in assay [2].
On to `CN(C)C(=O)COC[C@]12COC[C@H]1CN(CC1CCC1)C2`, for which the Percent Effect in assay [1] was -8.17%; in assay [2] it was -9.5%.
On to `O=C(NC1CCS(=O)(=O)C1)c1sccc1-c1ccc(F)cc1` (stereo not given), for which the Percent Effect in assay [1] is -5.43%; in assay [2], 3.12%.
For `CS(=O)(=O)NC[C@]12COC[C@H]1CN(C(=O)c1ccoc1)C2`, the Percent Effect in assay [1] is 0.452%; in assay [2], -5.39%.
On to `c1cc(-c2nc(CN3CCn4c(nnc4C4CC4)C3)cs2)cs1`, for which the Percent Effect in assay [1] is -2.61%; in assay [2], -11.5%.
Consider `Fc1cccc(-n2ccc(CN3CCCCC3Cn3cncn3)n2)c1` (stereo not given), for which the Percent Effect was -3.17% in assay [1] and 17.2% in assay [2].
With `CN(CC(=O)N1CCN(c2ncccn2)CC1)c1ccc(Cl)cn1`, the Percent Effect in assay [1] is -2%; in assay [2] it was -0.376%.
As to `O=C(C1=CCCC1)N1C[C@H](Oc2cccnc2)[C@H]2OCCC[C@H]21`, the Percent Effect in assay [1] is -2.63%; in assay [2], -10.5%.
In the case of `CN(C)c1ccccc1C(=O)N1C[C@@H](CN2CCOCC2)[C@@H](CO)C1`, the Percent Effect in assay [1] was -3.28%; in assay [2], 10.2%.
Taken in the same sequence, the figures for `Cc1cc(C)n(CC2CN(Cc3cscn3)CCO2)n1` (stereo not given) were -1.81% and -3.38%.
In the case of `Cn1cc(-c2csc(N3CCOCC3)n2)cn1`, the Percent Effect was 2.54% in assay [1] and -13% in assay [2].
In the case of `CC(C)c1cc(N2CCC(CCC(=O)NC3CC3)CC2)n2nccc2n1`, the Percent Effect in assay [1] is 0.32%; in assay [2] it was -4.79%.
Consider `CN(C)C(=O)N1C[C@H]2CN(Cc3cccc(F)c3)C(=O)[C@H]2C1`, for which the Percent Effect in assay [1] is -2.95%; in assay [2], -2.65%.
Taken in the same sequence, the figures for `COc1ccc(-c2cc(C3CCCCCN3S(=O)(=O)N(C)C)on2)cc1` (stereo not given) were -5.4% and -17.1%.
Take `Cc1noc(Cl)c1CCC(=O)N1CCN(c2ncccn2)CC1`: the Percent Effect in assay [1] was -3.2%; in assay [2], 36%.
Taken in the same sequence, the figures for `O=C(COc1coc(CN2CCCC2)cc1=O)NCc1ccccc1Cl` were -2.03% and -62.7%.
As for `Cc1nn(C)c2cnn(CC(=O)NCCc3ccccc3)c12`, the Percent Effect in assay [1] is -1.83%; in assay [2], -33.3%.
Consider `Cc1ccc(CC2CCCN2CC(=O)NCc2ccccn2)cc1` (stereo not given), for which the values for the Percent Effect in assay [1] and in assay [2] were 0.629% and -4.96%, respectively.
Taken in the same sequence, the figures for `CC(O)CN1CCN(Cc2csc(-c3ncccn3)n2)CC1` (stereo not given) were 2.19% and -19.8%.
Turning to `CCc1ccccc1-n1cc(O)c(C(=O)N2CCCCC2)n1`, the Percent Effect in assay [1] is 1.02%; in assay [2], 31%.
Consider `COCc1nc2cc(NCc3ccncc3)ccc2o1`, for which the figures for the Percent Effect in assay [1] and in assay [2] were 57.1% and -55.9%, respectively.
In the same order, the values of `Cc1ccc(CNC2CCN(CCc3ccncc3)CC2)cc1C` are -5.11% and -49.6%.
`Cc1cc(C)cc(C2(C(=O)N3CCCC(n4cncn4)C3)CC2)c1` (stereo not given): the Percent Effect in assay [1] was found to be 0.962%; in assay [2], 26.6%.
On to `Cc1ccc(CN2CCC3(CC2)OC(C(=O)N(C)C)c2ccccc23)o1` (stereo not given), for which the Percent Effect in assay [1] was 3.43%; in assay [2] it was -27.1%.
In the case of `Cc1nn(C)c(N(C)C)c1CNCC(O)c1ccccc1` (stereo not given), the Percent Effect in assay [1] was -4.11%; in assay [2] it was -17.5%.
For `CCCC1CCCN(Cc2csc(-c3cnn(C)c3)n2)CC1` (stereo not given), the Percent Effect in assay [1] is -1.75%; in assay [2], 20.9%.
`Cc1nc2ccnn2c(C)c1CCC(=O)N1CCC(C(N)=O)CC1`: the Percent Effect in assay [1] turned out to be 0%; in assay [2] it was 13.3%.
In the case of `CCN1C[C@@H]2[C@@H](OC)CCN(S(=O)(=O)c3ccccc3)[C@@H]2C1`, the Percent Effect in assay [1] was -4.66%; in assay [2], -20.4%.
With `CC(C)(C)OC(=O)N1CCCc2ccc(NCc3ncc[nH]3)cc21`, the Percent Effect in assay [1] is 5.68%; in assay [2], -52.5%.
Take `COc1c(CNCC(c2cccc(F)c2)N(C)C)c(C(C)C)nn1C` (stereo not given): the Percent Effect in assay [1] is -3.2%; in assay [2], -15.5%.
Regarding `CCc1nc(C2CCCN2C(=O)CCNS(C)(=O)=O)no1` (stereo not given), the Percent Effect is -7.34% in assay [1] and -0.995% in assay [2].
Consider `Cc1noc(C)c1CN1CC2(CCN(C(=O)c3cscn3)CC2)CC1=O`, for which the Percent Effect in assay [1] was 6.36%; in assay [2], -13.6%.
Take `N#CCCCS(=O)(=O)N1CCCC1CC(=O)c1cccs1` (stereo not given): the results for the Percent Effect in assay [1] and in assay [2] were 0.747% and 12%, respectively.
As to `Cc1cccc2c1cnn2CCC(=O)NCC(=O)N(C)C`, the Percent Effect in assay [1] was -1.19%; in assay [2], -22.2%.
As to `CC(C)NC(=O)N1CC[C@@H]2CN(Cc3ccccc3)S(=O)(=O)[C@@H]2CC1`, the Percent Effect is -3.29% in assay [1] and -5.27% in assay [2].
In the same order, the values of `Cc1nn(C)c(Cl)c1C1CCCN1CCc1ccccn1` (stereo not given) are 1.79% and -0.4%.
With `COc1cc(CNCc2ccc(NC(=O)NC(C)C)cc2)cc(OC)c1`, the Percent Effect was 1.67% in assay [1] and -65.1% in assay [2].
In the case of `Cn1cc(CN2CCCC23CCN(C(=O)c2cccn2C)CC3)cn1`, the values for the Percent Effect in assay [1] and in assay [2] were -4.47% and -10.8%, respectively.
As to `Cc1ccc(-c2nc(CCNC(=O)CCN3CCOC3=O)co2)cc1`, the Percent Effect in assay [1] is -1.93%; in assay [2] it was -45.5%.
For the compound `O=C(NCCNc1cnccn1)N1CCCC1`, the Percent Effect is -2.84% in assay [1] and 2.11% in assay [2].
Regarding `O=C1CCSCC(C(=O)N2CCCC2)N1` (stereo not given), the Percent Effect in assay [1] was -3.45%; in assay [2], -6.39%.
In the same order, the values of `O=C(Cn1ccnc1)N1C[C@@H]2CC[C@H](Oc3ccccc3Cl)[C@@H]2C1` are -0.551% and 13.9%.
